test system: CSNK1G2; settings: concentration: 1 μM, replicates: in singlicate; n = 1
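Note: KINOMEscan kinase panel screen.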

Row | SMILES | %Inh [%]
1 | CCCC(=O)Nc1n[nH]c2ncc(-c3cccc4ccccc34)cc12 [SB-642057] | 0
2 | Nc1nc(N)c2nc(-c3ccccc3)[nH]c2n1 [SKF-12778] | 32
3 | Cl.c1ccc(Cn2cnc3cc(Nc4ncnc5ccccc45)ccc32)cc1 [GW272142] | 1
4 | COc1cccc(-n2cnc3c(N)ncnc32)c1 [SKF-97416] | 0
5 | COC(=O)c1c(-c2ccccc2)c2cc(Br)ccc2c(=O)n1Cc1ccc(S(C)(=O)=O)cc1 | 13
6 | COc1cccc(C2=C(Nc3cccc(C(=O)O)c3)C(=O)NC2=O)c1 [SB-390770] | 0
7 | O=C1NC(=O)C(c2ccccc2)=C1Nc1cccc(O)c1 [SB-390534] | 0
8 | O=c1cc(N2CCOCC2)nc2n(Cc3ccc(F)c(Cl)c3)ccn12 [GSK2297099] | 0
9 | Cc1nnc(-c2ccc3ncn(-c4ccc(S(C)=O)cc4)c3c2)o1 (centres unmarked) | 18
10 | CCc1nc(-c2cccc(C)c2)c(-c2ccncc2)s1 | 10
11 | CCn1c(-c2ccoc2)nc2cnccc21 [SB-733887] | 0
12 | COc1cc2ncn(-c3cc(OCc4ccc(S(C)(=O)=O)cc4)c(C(N)=O)s3)c2cc1OC [GW869979] | 10
13 | COc1ccc(-c2coc3ccc(-c4nnc(SCc5cccc(C#N)c5)o4)cc23)cc1 | 0
14 | Fc1cccc(CSc2nnc(-c3ccc4c(c3)CCO4)o2)c1 | 10
15 | Cc1ccc(Oc2ccc(Nc3ncnc4cc[nH]c34)cc2C)cn1 | 13
16 | COc1ccc(-n2cnc3c(N)ncnc32)cc1 [SKF-97236] | 11
17 | COc1cc(Nc2nccc(N3CCC(NC(=O)C(C)c4ccc(Cl)cc4)C3)n2)cc(OC)c1OC (centres unmarked) [GSK1379757] | 0
18 | Cc1nn2c(=O)cc(N3CCOCC3)nc2n1Cc1cccc(Cl)c1Cl [GSK2342769] | 0
19 | COc1ccc(-c2cc3c(C)nc(N)nc3n([C@H]3CC[C@H](O)CC3)c2=O)cn1 | 0

Row | SMILES | %Inh [%]
20 | COc1cc2ncn(-c3cc(OCc4ccncc4)c(C(N)=O)s3)c2cc1OC [GSK336313] | 0
21 | COc1cc(Nc2nccc(N3CCC(NC(=O)C4COc5ccccc5O4)C3)n2)cc(OC)c1OC (centres unmarked) [GSK1379761] | 0
22 | Nc1ncnc2c1ncn2-c1cccc(F)c1 [SKF-97560] | 13
23 | CCC(=O)c1c(-c2ccccc2)c2cc(Cl)ccc2c(=O)n1Cc1cc(C(=O)NC2CC2)n(C)n1 | 0
24 | Nc1n[nH]c2ncc(-c3ccccc3)cc12 [SB-517081] | 0
25 | Cc1nc(N(C)[C@H]2CN(C(=O)CC#N)CC[C@H]2C)c2cc[nH]c2n1 | 0
26 | CC(C)(C)c1ccc(C(=O)Nc2cn3cc(-c4ccccc4)ccc3n2)cc1 | 8
27 | FC(F)(F)c1ccc(-c2ncn(CCCN3CCOCC3)c2-c2ccncc2)cc1 [SB-217780] | 0
28 | O=C(Nc1n[nH]c2nc(-c3ccccc3)c(Cl)cc12)C1CC1 [SB-734909] | 0
29 | COc1ccc(-c2cc3c(C)nc(N)nc3n([C@H]3CC[C@H](OCCO)CC3)c2=O)cn1 | 0
30 | Cc1ccc(-c2ccc3c(ccc4sc5c(c43)NC[C@@H](C)N=C5N(C)C)n2)cn1 | 0
31 | Nc1n[nH]c2nnc(-c3ccccc3)c(-c3ccccc3)c12 [GW554060] | 0
32 | CCC(=O)c1c(-c2ccccc2)c2cc(Cl)ccc2c(=O)n1Cc1ccc(C(=O)O)cc1 | 0
33 | CCS(=O)(=O)c1ccc(OC)c(Nc2ncc(-c3ccc(F)cc3)o2)c1.Cl [GW591947] | 0
34 | CCS(=O)c1ccc(-c2coc3ccc(-c4nnc(C)o4)cc23)cc1 (centres unmarked) | 0
35 | O=C(NCc1cccs1)c1cc(C(=O)c2c(Cl)cccc2Cl)c[nH]1 [GW823670] | 0
36 | COc1cccc(C2=C(N(C)c3ccccc3)C(=O)NC2=O)c1 [SB-334865] | 0
37 | OCCCNc1nccc(-c2c(-c3cccc(C(F)(F)F)c3)nn3cc(C(F)(F)F)ccc23)n1 [GW630813] | 0

test system: CSNK1G3; settings: concentration: 1 μM, replicates: in singlicate; n = 1

Row | SMILES | %Inh [%]
38 | CCCC(=O)Nc1n[nH]c2ncc(-c3cccc4ccccc34)cc12 [SB-642057] | 1
39 | Nc1nc(N)c2nc(-c3ccccc3)[nH]c2n1 [SKF-12778] | 30
40 | Cl.c1ccc(Cn2cnc3cc(Nc4ncnc5ccccc45)ccc32)cc1 [GW272142] | 27
41 | COc1cccc(-n2cnc3c(N)ncnc32)c1 [SKF-97416] | 3
42 | COC(=O)c1c(-c2ccccc2)c2cc(Br)ccc2c(=O)n1Cc1ccc(S(C)(=O)=O)cc1 | 0
43 | COc1cccc(C2=C(Nc3cccc(C(=O)O)c3)C(=O)NC2=O)c1 [SB-390770] | 7
44 | O=C1NC(=O)C(c2ccccc2)=C1Nc1cccc(O)c1 [SB-390534] | 8
45 | O=c1cc(N2CCOCC2)nc2n(Cc3ccc(F)c(Cl)c3)ccn12 [GSK2297099] | 34
46 | Cc1nnc(-c2ccc3ncn(-c4ccc(S(C)=O)cc4)c3c2)o1 (centres unmarked) | 24
47 | CCc1nc(-c2cccc(C)c2)c(-c2ccncc2)s1 | 12
48 | CCn1c(-c2ccoc2)nc2cnccc21 [SB-733887] | 4
49 | COc1cc2ncn(-c3cc(OCc4ccc(S(C)(=O)=O)cc4)c(C(N)=O)s3)c2cc1OC [GW869979] | 3
50 | COc1ccc(-c2coc3ccc(-c4nnc(SCc5cccc(C#N)c5)o4)cc23)cc1 | 8
51 | Fc1cccc(CSc2nnc(-c3ccc4c(c3)CCO4)o2)c1 | 0
52 | Cc1ccc(Oc2ccc(Nc3ncnc4cc[nH]c34)cc2C)cn1 | 0
53 | COc1ccc(-n2cnc3c(N)ncnc32)cc1 [SKF-97236] | 6
54 | COc1cc(Nc2nccc(N3CCC(NC(=O)C(C)c4ccc(Cl)cc4)C3)n2)cc(OC)c1OC (centres unmarked) [GSK1379757] | 25
55 | Cc1nn2c(=O)cc(N3CCOCC3)nc2n1Cc1cccc(Cl)c1Cl [GSK2342769] | 9
56 | COc1ccc(-c2cc3c(C)nc(N)nc3n([C@H]3CC[C@H](O)CC3)c2=O)cn1 | 0

Row | SMILES | %Inh [%]
57 | COc1cc2ncn(-c3cc(OCc4ccncc4)c(C(N)=O)s3)c2cc1OC [GSK336313] | 30
58 | COc1cc(Nc2nccc(N3CCC(NC(=O)C4COc5ccccc5O4)C3)n2)cc(OC)c1OC (centres unmarked) [GSK1379761] | 2
59 | Nc1ncnc2c1ncn2-c1cccc(F)c1 [SKF-97560] | 0
60 | CCC(=O)c1c(-c2ccccc2)c2cc(Cl)ccc2c(=O)n1Cc1cc(C(=O)NC2CC2)n(C)n1 | 0
61 | Nc1n[nH]c2ncc(-c3ccccc3)cc12 [SB-517081] | 6
62 | Cc1nc(N(C)[C@H]2CN(C(=O)CC#N)CC[C@H]2C)c2cc[nH]c2n1 | 0
63 | CC(C)(C)c1ccc(C(=O)Nc2cn3cc(-c4ccccc4)ccc3n2)cc1 | 20
64 | FC(F)(F)c1ccc(-c2ncn(CCCN3CCOCC3)c2-c2ccncc2)cc1 [SB-217780] | 12
65 | O=C(Nc1n[nH]c2nc(-c3ccccc3)c(Cl)cc12)C1CC1 [SB-734909] | 0
66 | COc1ccc(-c2cc3c(C)nc(N)nc3n([C@H]3CC[C@H](OCCO)CC3)c2=O)cn1 | 0
67 | Cc1ccc(-c2ccc3c(ccc4sc5c(c43)NC[C@@H](C)N=C5N(C)C)n2)cn1 | 1
68 | Nc1n[nH]c2nnc(-c3ccccc3)c(-c3ccccc3)c12 [GW554060] | 0
69 | CCC(=O)c1c(-c2ccccc2)c2cc(Cl)ccc2c(=O)n1Cc1ccc(C(=O)O)cc1 | 0
70 | CCS(=O)(=O)c1ccc(OC)c(Nc2ncc(-c3ccc(F)cc3)o2)c1.Cl [GW591947] | 8
71 | CCS(=O)c1ccc(-c2coc3ccc(-c4nnc(C)o4)cc23)cc1 (centres unmarked) | 0
72 | O=C(NCc1cccs1)c1cc(C(=O)c2c(Cl)cccc2Cl)c[nH]1 [GW823670] | 0
73 | COc1cccc(C2=C(N(C)c3ccccc3)C(=O)NC2=O)c1 [SB-334865] | 2
74 | OCCCNc1nccc(-c2c(-c3cccc(C(F)(F)F)c3)nn3cc(C(F)(F)F)ccc23)n1 [GW630813] | 13
